Measured values: PubChem BioAssay (Tox21)
Inconclusive results are not listed. The source made the active and inactive calls. Unless noted, calls come from the whole dose curve.

Legend:
[1] = qHTS assay to identify small molecule agonists of the peroxisome proliferator-activated receptor delta (PPARd) signaling pathway - cell viability counter screen (AID 743211; active = well fitted curve in the direction sought with a large enough effect in the repeat runs; an effect the other way counts as inactive or inconclusive; note: % is set by controls: 0 for no effect and ±100 for the full control effect; nearly all actives have a fitted effect of over 55% in size)
Procedure, shortened: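 Viability was measured as CellTiter-Glo luminescence (30 min, room temperature) in the same wells as the beta-lactamase readout. GeneBLAzer PPARd UAS-bla HEK293H cells received compound after 5 h plating and were incubated 17 h at 37 C.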

[2] = qHTS assay to identify small molecule antagonists of the peroxisome proliferator-activated receptor delta (PPARd) signaling pathway - cell viability counter screen (AID 743213; active = well fitted curve in the direction sought with a large enough effect in the repeat runs; an effect the other way counts as inactive or inconclusive; note: % is set by controls: 0 for no effect and ±100 for the full control effect; nearly all actives have a fitted effect of over 50% in size)
Procedure, shortened: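 Cytotoxicity counter screen: CellTiter-Glo luminescence read 30 min after addition, in the same wells as the reporter assay. There, PPARd UAS-bla HEK293H cells (3000/well) were treated 17 h at 37 C with compound and 300 nM L165041.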

[3] = qHTS assay to identify small molecule agonists of the farnesoid-X-receptor (FXR) signaling pathway - cell viability counter screen (AID 743218; active = well fitted curve in the direction sought with a large enough effect in the repeat runs; an effect the other way counts as inactive or inconclusive; note: % is set by controls: 0 for no effect and ±100 for the full control effect; nearly all actives have a fitted effect of over 45% in size)
Procedure, shortened: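 Quantitative HTS counter screen measuring ATP-based viability via CellTiter-Glo luminescence in HEK 293T cells carrying a UAS-driven beta-lactamase reporter, after 16 h compound exposure at 37 C.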

[4] = qHTS assay to identify small molecule antagonists of the farnesoid-X-receptor (FXR) signaling pathway - cell viability counter screen (AID 743221; active = well fitted cell-killing curve with a large enough effect in the repeat runs, not every such curve was filed as active; note: % is set by controls: 0 for no effect and ±100 for the full control effect; nearly all actives have a fitted effect of over 50% in size)
Procedure, shortened: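 Cytotoxicity counter screen run in the FXR-bla reporter wells: HEK 293T cells exposed to compound with 50 uM (final) chenodeoxycholic acid for 16 h, 37 C, then viability measured by CellTiter-Glo luminescence after 30 min, room temperature.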

[5] = biological target: Vitamin D3 receptor (Homo sapiens) (UniProt P11473); assay: qHTS assay to identify small molecule agonists of the vitamin D receptor (VDR) signaling pathway (AID 743222); note: % is set by controls: 0 for no effect and ±100 for the full control effect
Procedure, shortened: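 Tox21 cell reporter format: VDR-bla line, 16 h compound exposure in 5% CO2 at 37C, then fluorescence intensity after 2 h with LiveBLAzer B/G FRET substrate.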

[6] = biological target: Vitamin D3 receptor (Homo sapiens) (UniProt P11473); assay: qHTS assay to identify small molecule antagonists of the vitamin D receptor (VDR) signaling pathway (AID 743223; active = well fitted inhibition curve with a large enough effect in the signal ratio in the repeat runs, not every such curve was filed as active; the % refers to the signal ratio; note: % is set by controls: 0 for no effect and ±100 for the full control effect)
Procedure, shortened: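 Antagonist mode: compound added to VDR-bla cells alongside agonist 1alpha,25-dihydroxyvitamin D3 (3 nM final), incubation 16 h at 37C. Read-out is LiveBLAzer FRET fluorescence, 2 h at room temperature.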

[7] = qHTS assay to identify small molecule agonists of the vitamin D receptor (VDR) signaling pathway - cell viability counter screen (AID 743224; active = well fitted curve in the direction sought with a large enough effect in the repeat runs; an effect the other way counts as inactive or inconclusive; note: series mostly up to about 63 µM; % is set by controls: 0 for no effect and ±100 for the full control effect; nearly all actives have a fitted effect of over 50% in size)
Procedure, shortened: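 CellTiter-Glo viability readout on VDR-bla cells, measured after 16 h of compound treatment at 37C in the same wells.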

[8] = qHTS assay to identify small molecule antagonists of the vitamin D receptor (VDR) signaling pathway - cell viability counter screen (AID 743225; active = well fitted curve in the direction sought with a large enough effect in the repeat runs; an effect the other way counts as inactive or inconclusive; note: % is set by controls: 0 for no effect and ±100 for the full control effect; nearly all actives have a fitted effect of over 50% in size)
Procedure, shortened: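 Cytotoxicity counter screen read by CellTiter-Glo luminescence (30 min, room temperature) in the same wells as the VDR-bla antagonist readout. HEK 293T VDR-UAS-bla cells had 16 h at 37C with compound and 3 nM (final) 1-alpha,25-dihydroxyvitamin D3, then 2 h with FRET substrate.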

[9] = qHTS assay to identify small molecule agonists of the NFkB signaling pathway - cell viability counter screen (AID 1159515); note: series mostly up to about 61 µM; % is set by controls: 0 for no effect and ±100 for the full control effect; nearly all actives have a fitted effect of over 55% in size
Procedure, shortened: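 Tox21 library compounds were tested for cytotoxicity against NFkB-bla ME-180 cells during a 5 hr exposure at 37 C. CellTiter-Glo luminescence served as the viability read-out.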

[10] = qHTS assay to identify small molecule agonists of the endoplasmic reticulum stress response signaling pathway (AID 1159516; active = well fitted activation curve with a large enough effect in the signal ratio in the repeat runs, not every such curve was filed as active; the % refers to the signal ratio; note: % is set by controls: 0 for no effect and ±100 for the full control effect)
Procedure, shortened: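 Fluorescence at 460 and 530 nm (405 nm excitation) reports beta-lactamase from an ER stress response element in HeLa cells treated 5 hr at 37 C.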

[11] = qHTS assay to identify small molecule agonists of the endoplasmic reticulum stress response signaling pathway - cell viability counter screen (AID 1159517)
Procedure, shortened: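 Steps: seed 1,500 ESRE-bla HeLa cells per well; incubate overnight at 37 C, 5% CO2; add compounds in DMSO for 5 hr; run FRET substrate 2 hr RT; add CellTiter-Glo, wait 30 min, read luminescence.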

[12] = qHTS assay to identify small molecule antagonists of the retinoid-related orphan receptor gamma (ROR-gamma) signaling pathway - cell viability counter screen (AID 1159520; active = well fitted curve in the direction sought with a large enough effect in the repeat runs; an effect the other way counts as inactive or inconclusive)
Procedure, shortened: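 Tet-on ROR gamma CHO cells were given compounds for 2 hr, then doxycycline hyclate at 1 uM final, and incubated 16 hr at 37 C. Viability was measured as ATP content by CellTiter-Glo luminescence.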

[13] = qHTS assay to identify small molecule agonists of the AP-1 signaling pathway - cell viability counter screen (AID 1159525); note: nearly all actives have a fitted effect of over 55% in size
Procedure, shortened: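 Same-well cytotoxicity counter screen of the Tox21 10K library in ME-180 cells. The readout is ATP-dependent luminescence after 5 h compound treatment. Data are normalised to DMSO and tetra n-octyl ammonium bromide controls.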

[14] = qHTS assay to identify small molecule agonists of the AP-1 signaling pathway (AID 1159526); note: % is set by controls: 0 for no effect and ±100 for the full control effect
[15] = biological target: Retinoic acid receptor RXR-alpha (Homo sapiens) (UniProt P19793); assay: qHTS assay to identify small molecule agonists of the RXR signaling pathway (AID 1159527); note: % is set by controls: 0 for no effect and ±100 for the full control effect; nearly all actives have a fitted effect of over 35% in size
Procedure, shortened: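 Agonist-mode beta-lactamase reporter assay: HEK 293T RXR-alpha-UAS-bla cells treated 16 hr at 37 C with compounds, 9-cis retinoic acid as positive control. LiveBLAzer FRET substrate, 405 nm excitation, 460/530 nm emission.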

[16] = biological target: Peroxisome proliferator-activated receptor delta (Homo sapiens) (UniProt Q03181); assay: qHTS assay to identify small molecule antagonists of the peroxisome proliferator-activated receptor delta (PPARd) signaling pathway (AID 743215; active = well fitted inhibition curve with a large enough effect in the signal ratio in the repeat runs, not every such curve was filed as active; the % refers to the signal ratio)
Procedure, shortened: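 Here, a reporter line (HEK293H, beta-lactamase under a UAS) measures PPARd signaling. Compounds are tested against agonist L165041 at 300 nM final concentration over 17 h at 37 C, with fluorescence read after substrate.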

[17] = biological target: Bile acid receptor (Homo sapiens) (UniProt Q96RI1); assay: qHTS assay to identify small molecule agonists of the farnesoid-X-receptor (FXR) signaling pathway (AID 743220; active = well fitted activation curve with a large enough effect in the signal ratio in the repeat runs, not every such curve was filed as active; the % refers to the signal ratio; note: % is set by controls: 0 for no effect and ±100 for the full control effect)
Procedure, shortened: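 FXR-UAS-bla HEK 293T cells carrying a UAS-driven beta-lactamase reporter were plated for 5 h at 37C/5% CO2, then exposed to DMSO-dissolved Tox21 10K compounds for 16 h at 37C. A LiveBLAzer B/G FRET substrate was loaded for 2 h at room temperature before fluorescence reading.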

[18] = biological target: Peroxisome proliferator-activated receptor delta (Homo sapiens) (UniProt Q03181); assay: qHTS assay to identify small molecule agonists of the peroxisome proliferator-activated receptor delta (PPARd) signaling pathway (AID 743212); note: % is set by controls: 0 for no effect and ±100 for the full control effect
Procedure, shortened: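 Read-out: beta-lactamase FRET fluorescence after 2 h room-temperature incubation with LiveBLAzer B/G substrate. Cells were HEK293H carrying a UAS-bla reporter for PPARd, treated at 37 C with DMSO-dissolved compounds.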

[19] = biological target: Nuclear receptor ROR-gamma (Homo sapiens) (UniProt P51449); assay: qHTS assay to identify small molecule antagonists of the retinoid-related orphan receptor gamma (ROR-gamma) signaling pathway (AID 1159521; active = well fitted curve in the direction sought with a large enough effect in the repeat runs; an effect the other way counts as inactive or inconclusive)
Procedure, shortened: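 Antagonist read-out: drop in luminescence (ONE-Glo) from an RORE-LUC reporter in CHO cells with doxycycline-inducible ROR-gamma; 2 hr compound pretreatment, 1 uM doxycycline, 16 hr incubation at 37 C.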

[20] = biological target: Bile acid receptor (Homo sapiens) (UniProt Q96RI1); assay: qHTS assay to identify small molecule antagonists of the farnesoid-X-receptor (FXR) signaling pathway (AID 743217; active = well fitted inhibition curve with a large enough effect in the signal ratio in the repeat runs, not every such curve was filed as active; the % refers to the signal ratio; note: % is set by controls: 0 for no effect and ±100 for the full control effect)
Procedure, shortened: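 Test compounds are pin-transferred onto FXR-bla HEK 293T cells, then chenodeoxycholic acid is added at 50 uM final. After 16 h at 37 °C, LiveBLAzer B/G substrate is applied for 2 h at room temperature and fluorescence read.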

Sequence of Bile acid receptor (Homo sapiens) (Q96RI1 whole entry, looked up): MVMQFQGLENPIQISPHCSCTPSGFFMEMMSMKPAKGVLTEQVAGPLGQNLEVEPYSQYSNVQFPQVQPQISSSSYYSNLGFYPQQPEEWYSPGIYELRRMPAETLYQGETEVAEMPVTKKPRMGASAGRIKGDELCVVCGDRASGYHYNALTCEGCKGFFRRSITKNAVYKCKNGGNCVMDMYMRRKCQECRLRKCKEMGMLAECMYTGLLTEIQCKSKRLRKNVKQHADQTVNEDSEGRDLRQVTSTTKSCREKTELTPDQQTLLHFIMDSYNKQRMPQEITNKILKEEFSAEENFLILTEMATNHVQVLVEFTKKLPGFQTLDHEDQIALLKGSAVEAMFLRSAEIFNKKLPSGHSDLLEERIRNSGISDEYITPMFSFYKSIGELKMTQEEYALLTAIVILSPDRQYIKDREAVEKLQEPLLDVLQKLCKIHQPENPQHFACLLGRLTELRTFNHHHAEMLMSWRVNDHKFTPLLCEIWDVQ
Sequence of Retinoic acid receptor RXR-alpha (Homo sapiens) (P19793 whole entry, looked up): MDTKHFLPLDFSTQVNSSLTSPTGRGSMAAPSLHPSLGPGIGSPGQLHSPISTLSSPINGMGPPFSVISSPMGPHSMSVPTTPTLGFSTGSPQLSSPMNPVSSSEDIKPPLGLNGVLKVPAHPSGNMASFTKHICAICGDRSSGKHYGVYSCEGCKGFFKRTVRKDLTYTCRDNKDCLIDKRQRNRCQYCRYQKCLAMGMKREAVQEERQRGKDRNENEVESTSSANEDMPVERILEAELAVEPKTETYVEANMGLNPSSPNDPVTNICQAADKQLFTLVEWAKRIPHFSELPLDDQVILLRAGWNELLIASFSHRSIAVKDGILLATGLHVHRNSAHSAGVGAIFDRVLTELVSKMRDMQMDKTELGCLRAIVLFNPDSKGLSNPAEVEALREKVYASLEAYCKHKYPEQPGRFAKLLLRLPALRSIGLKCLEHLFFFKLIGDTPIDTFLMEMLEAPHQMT
Sequence of Peroxisome proliferator-activated receptor delta (Homo sapiens) (Q03181 whole entry, looked up): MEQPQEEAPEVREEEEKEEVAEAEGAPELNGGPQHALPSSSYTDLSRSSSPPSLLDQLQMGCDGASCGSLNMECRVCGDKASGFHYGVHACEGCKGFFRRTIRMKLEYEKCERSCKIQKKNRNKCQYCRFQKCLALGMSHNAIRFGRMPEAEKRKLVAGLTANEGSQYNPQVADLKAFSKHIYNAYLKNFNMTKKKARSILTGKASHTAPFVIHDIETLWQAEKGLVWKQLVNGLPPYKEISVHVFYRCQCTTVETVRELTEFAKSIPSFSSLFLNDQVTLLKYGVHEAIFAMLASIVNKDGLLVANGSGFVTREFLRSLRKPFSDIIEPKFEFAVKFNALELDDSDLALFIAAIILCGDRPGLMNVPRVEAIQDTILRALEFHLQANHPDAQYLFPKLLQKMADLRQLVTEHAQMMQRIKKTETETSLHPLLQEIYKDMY
Sequence of Vitamin D3 receptor (Homo sapiens) (P11473 whole entry, looked up): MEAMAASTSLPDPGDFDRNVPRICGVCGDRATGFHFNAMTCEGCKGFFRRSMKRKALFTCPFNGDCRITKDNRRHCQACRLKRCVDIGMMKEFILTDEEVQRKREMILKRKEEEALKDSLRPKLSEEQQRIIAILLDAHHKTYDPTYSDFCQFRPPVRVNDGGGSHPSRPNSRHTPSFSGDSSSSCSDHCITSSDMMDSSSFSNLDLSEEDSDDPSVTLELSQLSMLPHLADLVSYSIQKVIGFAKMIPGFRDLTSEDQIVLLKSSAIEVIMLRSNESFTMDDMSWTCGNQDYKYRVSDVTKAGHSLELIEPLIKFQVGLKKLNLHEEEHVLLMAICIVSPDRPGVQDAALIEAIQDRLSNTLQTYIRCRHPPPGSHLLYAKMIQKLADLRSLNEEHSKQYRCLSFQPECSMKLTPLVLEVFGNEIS

C=CC(C)(CCC=C(C)C)OC(=O)c1ccccc1N (configuration not stated)
inactive: Potency [1] | Potency [2] | Potency [3] | Potency [4] | outcome [5] | Potency [6] | Potency [7] | Potency [8] | Potency [9] | Potency [10] | Potency [11] | Potency [12] | Potency [13] | Potency [14] | Potency [15]

CN[C@@H](C)[C@H](O)c1ccccc1
inactive: Potency [2] | Potency [16] | outcome [17] | Potency [4] | outcome [5] | Potency [6] | Potency [7] | Potency [8] | Potency [9] | Potency [10] | Potency [11] | Potency [12] | Potency [13] | Potency [14] | Potency [15]

FC(Cl)(Cl)C(F)(Cl)Cl
inactive: Potency [1] | Potency [2] | Potency [3] | Potency [4] | outcome [5] | Potency [6] | Potency [7] | Potency [9] | Potency [10] | Potency [11] | Potency [12] | Potency [13] | Potency [14] | Potency [15]

NP(N)(=O)NC(=O)c1ccc(F)cc1
inactive: Potency [1] | outcome [18] | Potency [2] | Potency [16] | Potency [3] | Potency [4] | outcome [5] | Potency [7] | Potency [8] | Potency [9] | Potency [10] | Potency [11] | Potency [19] | Potency [13] | Potency [14] | Potency [15]

Clc1ccc2ccccc2c1
inactive: Potency [1] | outcome [18] | Potency [16] | Potency [20] | Potency [3] | outcome [17] | Potency [4] | Potency [7] | Potency [8] | Potency [9] | Potency [10] | Potency [11] | Potency [19] | Potency [13] | Potency [14] | Potency [15]

O=[N+]([O-])c1cc(Cl)c(Cl)cc1Cl
inactive: Potency [1] | outcome [18] | Potency [16] | Potency [3] | Potency [4] | outcome [5] | Potency [6] | Potency [7] | Potency [8] | Potency [9] | Potency [10] | Potency [11] | Potency [19] | Potency [13] | Potency [14] | Potency [15]

CCCCCCCCCCCCN=C(N)N
inactive: activity change, negative = cytotoxicity [1] -26.8% [at 2.7 µM] | activation [18] 6.16% [at 2.7 µM] | viability change, negative = cytotoxic [2] -15.8% [at 2.83 µM] | activity change, negative = cytotoxicity [4] -27.4% [at 2.69 µM] | activation [5] -0.533% [at 2.71 µM] | activity change, negative = inhibition [6] 3.88% [at 3.11 µM] | viability change, negative = cytotoxic [8] -22.1% [at 3.11 µM] | activity, negative = cytotoxic [9] -2.48% [at 3.12 µM] | activation [10] 0.217% [at 3.11 µM] | activity change, negative = cytotoxicity [11] 5.11% [at 3.11 µM] | activity change, negative = inhibition [19] -12% [at 3.27 µM] | viability change, negative = cytotoxic [13] -1.76% [at 2.72 µM] | activation [14] 1.6% [at 2.72 µM] | activation [15] 1.85% [at 2.71 µM]

CCCCCBr
inactive: Potency [1] | outcome [18] | Potency [16] | Potency [3] | Potency [4] | outcome [5] | Potency [6] | Potency [7] | Potency [9] | Potency [10] | Potency [11] | Potency [19] | Potency [13] | Potency [14] | Potency [15]

CCCC(C)(COC(N)=O)COC(=O)NC(C)C (configuration not stated)
inactive: Potency [1] | Potency [2] | Potency [3] | Potency [4] | outcome [5] | Potency [6] | Potency [7] | Potency [8] | Potency [9] | Potency [10] | Potency [11] | Potency [12] | Potency [13] | Potency [14] | Potency [15]

CC(Cl)C(=O)O (configuration not stated)
inactive: Potency [1] | outcome [5] | Potency [7] | Potency [9] | Potency [10] | Potency [11] | Potency [12] | Potency [13] | Potency [14] | Potency [15]

SCc1ccccc1
inactive: Potency [1] | outcome [18] | Potency [2] | Potency [16] | Potency [3] | outcome [17] | Potency [4] | outcome [5] | Potency [6] | Potency [7] | Potency [9] | Potency [10] | Potency [11] | Potency [19] | Potency [13] | Potency [14] | Potency [15]

CN(C)C(=O)Nc1cccc(OC(=O)NC(C)(C)C)c1
inactive: Potency [1] | outcome [18] | Potency [2] | Potency [16] | Potency [3] | Potency [4] | outcome [5] | Potency [7] | Potency [8] | Potency [9] | Potency [10] | Potency [11] | Potency [19] | Potency [13] | Potency [14] | Potency [15]

CCCCCCCCCCCCCCCl
inactive: Potency [1] | Potency [2] | Potency [16] | Potency [3] | Potency [4] | outcome [5] | Potency [6] | Potency [7] | Potency [8] | Potency [9] | Potency [10] | Potency [11] | Potency [12] | Potency [14] | Potency [15]

NC(=O)CF
inactive: Potency [1] | Potency [2] | Potency [3] | Potency [4] | outcome [5] | Potency [7] | Potency [9] | Potency [10] | Potency [11] | Potency [12] | Potency [13] | Potency [14] | Potency [15]

CCCCC(CC)CO[N+](=O)[O-] (configuration not stated)
inactive: Potency [1] | Potency [2] | Potency [16] | Potency [3] | Potency [4] | outcome [5] | Potency [7] | Potency [8] | Potency [9] | Potency [10] | Potency [11] | Potency [12] | Potency [13] | Potency [14]

C[C@]12CC[C@H]3[C@@H](CCC4=CC(=O)CC[C@@H]43)[C@@H]1CC[C@@H]2OC(=O)CCc1ccccc1
inactive: Potency [1] | outcome [18] | Potency [2] | Potency [16] | Potency [3] | Potency [4] | outcome [5] | Potency [6] | Potency [7] | Potency [8] | Potency [9] | Potency [10] | Potency [11] | Potency [12] | Potency [14] | Potency [15]
